A short description of experiment [1]: NCI Yeast Anticancer Drug Screen. Data for the rad50 strain (AID 155).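 Also: 0% = growth of vehicle-only cultures of the same strain.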 As to conditions: S. cerevisiae rad50 strain growth inhibition, stronger effect = higher value. The essentials: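 Relative growth inhibition (compound vs vehicle) was measured in yeast with a defined repair-gene alteration.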
Experiment [2] in a line: NCI Yeast Anticancer Drug Screen. Data for the mec2-1 strain (AID 157). As to conditions: S. cerevisiae mec2-1 strain, stronger effect = higher value. The essentials:
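Each compound was tested on mec2-1 yeast, a strain altered in DNA damage repair or cell cycle control. Growth inhibition is reported relative to vehicle.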

The nature of experiment [3]: NCI Yeast Anticancer Drug Screen. Data for the sgs1 mgt1 strain (AID 161).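 Also: 0% = growth of cultures given vehicle only.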 The note with it: S. cerevisiae sgs1 mgt1 strain, stronger effect = higher value. The essentials:
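Inhibition of yeast growth, normalised to vehicle-treated controls, is reported for a strain bearing genetic alterations in DNA damage repair.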

Experiment [4] in a line: NCI Yeast Anticancer Drug Screen. Data for the cln2 rad14 strain (AID 165).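 Also: 0% = growth equal to vehicle treated cultures.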 As to conditions: S. cerevisiae cln2 rad14 strain, stronger effect = higher value. The procedure, abridged: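 Test compounds were added to cln2 rad14 yeast cultures; inhibition of growth was then determined by comparison with vehicle treatment.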
Experiment [5] can be described thus: NCI Yeast Anticancer Drug Screen. Data for the bub3 strain (AID 167). As to conditions: S. cerevisiae bub3 mutant strain, stronger effect = higher value. The procedure, abridged: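 Screening used yeast with an engineered genetic alteration affecting cell cycle control. Compound-exposed cultures were compared with vehicle cultures, and reduced growth was taken as inhibition.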

Experiment [6] can be described thus: NCI Yeast Anticancer Drug Screen. Data for the mlh1 rad18 strain (AID 175). As to conditions: S. cerevisiae mlh1 rad18 strain growth inhibition, stronger effect = higher value. The procedure, abridged:
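Inhibition values reflect reduced growth of mutant yeast versus vehicle-treated controls following compound exposure; the mutations affect DNA damage repair.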

The mark [7] stands for this setting: at 5.0 µM (retest, dose inferred, filed as 0.5).
The mark [8] stands for this setting: at 50.0 µM (retest, dose inferred, filed as 5.0).

The structures appear in SMILES notation. The panel holds about 79,000 compounds, 15% with a hit somewhere; the sample as a whole holds those more often. A number with no mark means an inactive call. Active and inactive are the calls of the source. Rule as the data show it: active = growth inhibition above about 70%; inactive = the rest.

With `COc1ccc(OC(=O)c2ccccc2)c2c1C(=O)C=CC2=O`, the growth inhibition in experiment [1] (setting [7]) is 5%; in experiment [1] (setting [8]), 38%; in experiment [1] (at 50.0 µM) it was 92.7% (active); in experiment [2] (setting [7]), 10%; in experiment [2] (setting [8]), 38%; in experiment [2] (at 50.0 µM) it was 84.2% (active). For the same molecule, the growth inhibition in experiment [3] (setting [7]) is -38%; in experiment [3] (setting [8]), 21%; in experiment [3] (at 50.0 µM), 90.2% (active); in experiment [4] (setting [7]), 0%; in experiment [4] (setting [8]), 18%; in experiment [4] (at 50.0 µM), 51.5%. Further, the growth inhibition in experiment [5] (setting [7]) was -1%; in experiment [5] (setting [8]), 24%; in experiment [5] (at 50.0 µM), 76.8% (active); in experiment [6] (setting [7]) it was 9%; in experiment [6] (setting [8]) it was 24%; in experiment [6] (at 50.0 µM), 67.8%.
Take `CCn1nc(-c2ccccc2)c2c1N(C)c1ccccc1-n1c(-c3ccccc3)nnc1-2`: the growth inhibition in experiment [1] (setting [7]) was -1%; in experiment [1] (setting [8]), 49%; in experiment [1] (at 50.0 µM), 98.7% (active); in experiment [2] (setting [7]), -16%; in experiment [2] (setting [8]), 99% (active); in experiment [2] (at 50.0 µM), 99% (active). Besides, the growth inhibition in experiment [3] (setting [7]) was 3%; in experiment [3] (setting [8]), 45%; in experiment [3] (at 50.0 µM), 99.2% (active); in experiment [4] (setting [7]), 14%; in experiment [4] (setting [8]), 98% (active); in experiment [4] (at 50.0 µM), 99% (active). Further, the growth inhibition is -11% in experiment [5] (setting [7]); 99% (active) in experiment [5] (setting [8]); 99.2% (active) in experiment [5] (at 50.0 µM); 7% in experiment [6] (setting [7]); 98% (active) in experiment [6] (setting [8]); 99.2% (active) in experiment [6] (at 50.0 µM).
As to `C/C(=N/NC(=S)Nc1ccc(C)cc1)c1ccccn1`, the growth inhibition in experiment [1] (setting [7]) was 31%; in experiment [1] (setting [8]), 99% (active); in experiment [1] (at 50.0 µM), 79.2% (active); in experiment [2] (setting [7]), 33%; in experiment [2] (setting [8]), 99% (active); in experiment [2] (at 50.0 µM), 84.9% (active). The growth inhibition in experiment [3] (setting [7]) is 32%; in experiment [3] (setting [8]), 99% (active); in experiment [3] (at 50.0 µM), 88.5% (active); in experiment [4] (setting [7]), -15%; in experiment [4] (setting [8]), 99% (active); in experiment [4] (at 50.0 µM) it was 88.3% (active). Moreover, the growth inhibition in experiment [5] (setting [7]) was -7%; in experiment [5] (setting [8]), 99% (active); in experiment [5] (at 50.0 µM), 90% (active); in experiment [6] (setting [7]) it was 20%; in experiment [6] (setting [8]) it was 99% (active); in experiment [6] (at 50.0 µM) it was 87.9% (active).
For `CC(C)OC(=O)Oc1c(Cl)c(Cl)c(Cl)c(Cl)c1Cl`, the growth inhibition was -3% in experiment [1] (setting [7]); 97% (active) in experiment [1] (setting [8]); 62% in experiment [1] (at 50.0 µM); 0% in experiment [2] (setting [7]); 99% (active) in experiment [2] (setting [8]); 50.6% in experiment [2] (at 50.0 µM). Also, the growth inhibition was -2% in experiment [3] (setting [7]); 98% (active) in experiment [3] (setting [8]); 55% in experiment [3] (at 50.0 µM); 5% in experiment [4] (setting [7]); 98% (active) in experiment [4] (setting [8]); 15.9% in experiment [4] (at 50.0 µM). Besides, the growth inhibition in experiment [5] (setting [7]) was 2%; in experiment [5] (setting [8]) it was 99% (active); in experiment [5] (at 50.0 µM) it was 74.4% (active); in experiment [6] (setting [7]) it was -1%; in experiment [6] (setting [8]) it was 96% (active); in experiment [6] (at 50.0 µM) it was 56.8%.
Take `NNc1nc(Nc2ccccc2)nc(Nc2ccccc2)n1`: the growth inhibition in experiment [1] (setting [7]) was -8%; in experiment [1] (setting [8]), 93% (active); in experiment [1] (at 50.0 µM), 51.9%; in experiment [2] (setting [7]) it was -5%; in experiment [2] (setting [8]), 10%; in experiment [2] (at 50.0 µM), 42%. Further, the growth inhibition in experiment [3] (setting [7]) is -9%; in experiment [3] (setting [8]) it was 56%; in experiment [3] (at 50.0 µM), 45.5%; in experiment [4] (setting [7]), -9%; in experiment [4] (setting [8]), 52%; in experiment [4] (at 50.0 µM), 37.5%. Moreover, the growth inhibition is -4% in experiment [5] (setting [7]); 44% in experiment [5] (setting [8]); 48.5% in experiment [5] (at 50.0 µM); -2% in experiment [6] (setting [7]); 51% in experiment [6] (setting [8]); 41.6% in experiment [6] (at 50.0 µM).
`COc1ccc(-c2c(C#N)c(S)n(NS(=O)(=O)c3ccc(C)cc3)c(=O)c2C#N)cc1`: the growth inhibition in experiment [1] (setting [7]) was 40%; in experiment [1] (setting [8]), 89% (active); in experiment [1] (at 50.0 µM) it was 28.8%; in experiment [2] (setting [7]), 18%; in experiment [2] (setting [8]) it was 88% (active); in experiment [2] (at 50.0 µM) it was 69.1%. The growth inhibition in experiment [3] (setting [7]) is 34%; in experiment [3] (setting [8]), 97% (active); in experiment [3] (at 50.0 µM), 61%; in experiment [4] (setting [7]) it was 48%; in experiment [4] (setting [8]) it was 64%; in experiment [4] (at 50.0 µM), 20%. For the same molecule, the growth inhibition in experiment [5] (setting [7]) is 58%; in experiment [5] (setting [8]), 95% (active); in experiment [5] (at 50.0 µM), 43.8%; in experiment [6] (setting [7]) it was 27%; in experiment [6] (setting [8]), 69%; in experiment [6] (at 50.0 µM), 71.5% (active).
Turning to `COC(=O)/C(C#N)=C/c1cc(OC)c(O)cc1Br`, the growth inhibition in experiment [1] (setting [7]) is 46%; in experiment [1] (setting [8]) it was 56%; in experiment [1] (at 50.0 µM), 48.6%; in experiment [2] (setting [7]), 31%; in experiment [2] (setting [8]), 44%; in experiment [2] (at 50.0 µM), 40%. In addition, the growth inhibition in experiment [3] (setting [7]) is 44%; in experiment [3] (setting [8]), 68%; in experiment [3] (at 50.0 µM) it was 42.1%; in experiment [4] (setting [7]) it was 35%; in experiment [4] (setting [8]) it was 43%; in experiment [4] (at 50.0 µM), 43.8%. In addition, the growth inhibition was 46% in experiment [5] (setting [7]); 48% in experiment [5] (setting [8]); 46.5% in experiment [5] (at 50.0 µM); 54% in experiment [6] (setting [7]); 76% (active) in experiment [6] (setting [8]); 31.1% in experiment [6] (at 50.0 µM).
As to `O=CCCCc1cc2c(cc1Br)CCC2`, the growth inhibition in experiment [1] (setting [7]) is 0%; in experiment [1] (setting [8]) it was 62%; in experiment [1] (at 50.0 µM), 60.9%; in experiment [2] (setting [7]), 14%; in experiment [2] (setting [8]), 62%; in experiment [2] (at 50.0 µM), 70.9% (active). Further, the growth inhibition was 11% in experiment [3] (setting [7]); 73% (active) in experiment [3] (setting [8]); 64.2% in experiment [3] (at 50.0 µM); 10% in experiment [4] (setting [7]); 82% (active) in experiment [4] (setting [8]); 72.2% (active) in experiment [4] (at 50.0 µM). Also, the growth inhibition was 23% in experiment [5] (setting [7]); 92% (active) in experiment [5] (setting [8]); 77.5% (active) in experiment [5] (at 50.0 µM); 21% in experiment [6] (setting [7]); 91% (active) in experiment [6] (setting [8]); 50.4% in experiment [6] (at 50.0 µM).
On to `CC(C)COP(=O)(OCC(C)C)C(NS(=O)(=O)c1ccccc1)(C(F)(F)F)C(F)(F)F`, for which the growth inhibition in experiment [1] (setting [7]) was 4%; in experiment [1] (setting [8]) it was 11%; in experiment [1] (at 50.0 µM), 63.5%; in experiment [2] (setting [7]) it was -12%; in experiment [2] (setting [8]), -2%; in experiment [2] (at 50.0 µM), 82.7% (active). In addition, the growth inhibition was 7% in experiment [3] (setting [7]); -5% in experiment [3] (setting [8]); -2.35% in experiment [3] (at 50.0 µM); 27% in experiment [4] (setting [7]); 42% in experiment [4] (setting [8]); 6.85% in experiment [4] (at 50.0 µM). In addition, the growth inhibition in experiment [5] (setting [7]) was -6%; in experiment [5] (setting [8]) it was 8%; in experiment [5] (at 50.0 µM), -3.8%; in experiment [6] (setting [7]), 0%; in experiment [6] (setting [8]) it was 3%; in experiment [6] (at 50.0 µM) it was 90.2% (active).
For `N=C(N)SCc1ccc(Br)cc1`, the growth inhibition in experiment [1] (setting [7]) is -13%; in experiment [1] (setting [8]), -17%; in experiment [1] (at 50.0 µM) it was -2.75%; in experiment [2] (setting [7]) it was -29%; in experiment [2] (setting [8]) it was -23%; in experiment [2] (at 50.0 µM), 13.8%. Also, the growth inhibition in experiment [3] (setting [7]) is -20%; in experiment [3] (setting [8]), -15%; in experiment [3] (at 50.0 µM), -15.9%; in experiment [4] (setting [7]), -16%; in experiment [4] (setting [8]) it was -4%; in experiment [4] (at 50.0 µM) it was 27.6%. Besides, the growth inhibition in experiment [5] (setting [7]) is -18%; in experiment [5] (setting [8]), 35%; in experiment [5] (at 50.0 µM) it was 16.9%; in experiment [6] (setting [7]), -29%; in experiment [6] (setting [8]) it was 2%; in experiment [6] (at 50.0 µM), 19.9%.

Values taken from PubChem BioAssay (NCI).
